Measurements: PubChem BioAssay AID590 (National Center for Advancing Translational Sciences (NCATS), 2007)
About 6,500 (11%) of roughly 59,000 compounds were called active. About 15% were inconclusive and are not listed. Cut-off read from the data, not from the text of the source: active = max dye-equivalent concentration above about 10 nM; inconclusive = mostly about 1.1 nM to 9.6 nM; inactive = weaker than that. What follows is part of a selection rich in actives, with near analogues and random picks from the rest.

Test: qHTS Assay for Spectroscopic Profiling in A350 Spectral Region
Details: Compound autofluorescence, 340/450 nm, Alexa 350 dye-equivalents; stronger effect = higher value

Structure (SMILES) | max dye-equivalent concentration
CC(=NC1CCN(Cc2ccccc2)CC1)c1c(O)[nH]c(=O)[nH]c1=O | inactive
CCOC(=O)N1CCN(C(=O)c2ccc3nc4cc(Cl)ccc4c(=O)n3c2)CC1 | 1300 nM (active)
COCCN1Cc2cccc(C(=O)Nc3ccccc3OC)c2C1=O | inactive
Nc1nc2c(ncn2[C@H]2CC[C@@H](CO)O2)c(=O)n1C(=O)c1ccccc1 | inactive
O=C1c2cccnc2C(Nc2ccc(S(=O)(=O)N3CCCCCC3)cc2)N1Cc1ccccc1 (stereo not given) | inactive
CSc1ccc(S(=O)(=O)Nc2cccc(F)c2)cc1 | inactive
CC(C)OC(=O)c1cc(NC(=O)C2C3CCC(O3)C2C(=O)O)cc(C(=O)OC(C)C)c1 (stereo not given) | 13 nM (active)
COC(=O)Cn1cc(C(=O)c2cccs2)c2ccccc21 | inactive
CCOC(=O)CNC(=O)CSc1nnc(-c2cccc(OC)c2)n1CC | inactive
O=C(O)CCC(=O)N(Cc1cccs1)Cc1cccs1 | inactive
Cc1cc(C(=O)COC(=O)CCCN2C(=O)c3ccccc3C2=O)c(C)n1C | inactive
CCOC(=O)c1sc(=S)n(-c2cccc(OC)c2)c1N | inactive
Cc1nc(NCc2ccccc2)c(C(N)=O)c2c1COC(C)(C)C2 | 150 nM (active)
COCCn1nnnc1C(c1cc2ccc(OC)cc2[nH]c1=O)N1CCc2ccccc2C1 (stereo not given) | 18 nM (active)
CC(=O)N1CCN(CCN=CC2=C(O)CC(C)(C)CC2=O)CC1 | inactive
CNC(=O)c1nnn(-c2ccccc2)c1C(=O)NC | inactive
CCOC(=O)CSc1nnc(CNc2ccc(F)cc2)o1 | inactive
COc1ccccc1CN1CC2(CCN(S(=O)(=O)c3ccccc3)CC2)C1 | inactive
COc1ccc(CC(=O)Nc2c3c(nn2-c2cccc(Cl)c2)CS(=O)C3)cc1 (stereo not given) | inactive
CC1CCCC(NC(=O)CN2CCN(Cc3ccc(Cl)cc3)C2=O)C1C (stereo not given) | inactive
Cc1cc(C)c2c(c1)c(C)cc1nnc(SCC(=O)NCc3ccco3)n12 | inactive
COc1ccc(N2C(=O)CC(N3CCC(C(N)=O)CC3)C2=O)cc1 (stereo not given) | inactive
COc1ccc(S(=O)(=O)Nc2c(C)n(C)n(-c3ccccc3)c2=O)cc1 | inactive
COc1ccc(S(=O)(=O)NC(CC(=O)NCc2ccccc2OC)c2ccco2)cc1 (stereo not given) | inactive
N#CC(C(=O)c1ccc(S(=O)(=O)N2CCCCCC2)cc1)c1nc2ccccc2[nH]1 (stereo not given) | 52 nM (active)
COc1ccc(-n2c(=O)c(-c3cn(C)c4ccccc34)nc3cnc(OC)nc32)cc1 | inactive
CCN1C(=O)/C(=C\N2CCN(c3cccc(Cl)c3)CC2)SC1=S | inactive
CCCCCOC(=O)C1=C(C)Nc2nnnn2C1c1ccc(OC)c(OC)c1OC (stereo not given) | inactive
O=C(NCc1ccco1)c1cc(-c2cccnc2)nc2ccc(Cl)cc12 | inactive
CCCCc1cc(=O)oc2cc(C)cc(OCc3nn[nH]n3)c12 | 77 nM (active)
